Several values for one entry are separate records, joined by “and”; a condition that tells them apart may be missing. Identical values can stand only once. Results filed as inconclusive are left out. Where a call stands in place of a potency, no number is given. Some structures have more than one record in an assay (separate samples or runs), and their calls can disagree. Activity calls are given as the source filed them. Calls follow the shape of the dose curve; as a rule, active = well fitted curve in the direction sought with a large enough effect; inconclusive = small, poorly fitted or top-dose-only effect, or another doubt; inactive = no such curve, though single readings can be large; an effect the other way counts as inactive or inconclusive.
What was measured:
[1] = Viability qHTS for spleen associated tyrosine kinase inhibitor (SYKi) naive MV4-11 cells (AID 1963823); also: nearly all actives have a fitted effect of over 40% in size
Method in brief: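 Seeding of 500 SYKi-naive MV4-11 cells per well onto pre-dispensed compounds preceded a 72 hr incubation at 37 C. Luminescent CellTiter-Glo signal, read after 10 min at room temperature, reflected viable cells.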

[2] = Viability qHTS for spleen associated tyrosine kinase inhibitor (SYKi) drug resistant MV4-11 cells (AID 1963824); also: nearly all actives have a fitted effect of over 35% in size
Method in brief: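 SYK inhibitor-resistant MV4-11 AML cells, 500 per well, added to predispensed compounds and incubated 72 hr at 37 C, 5% CO2. Viability measured by CellTiter-Glo luminescence after 10 min at room temperature.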

[3] = Quantitative highthroughput screen to assess conditional lethalithy of NOMO1 cells grown in RPMI1640 with untreated serum (RPMI+s) (AID 1963876); also: nearly all actives have a fitted effect of over 35% in size
Method in brief: (§1)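 Each medium arm—HPLM with 10% dialyzed FBS, or RPMI1640 with 5 mM glucose and 10% untreated or dialyzed FBS—was screened against an 11-point, 3-fold compound titration for 48 h at 37 °C, with CellTiter-Glo luminescence as endpoint.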

[4] = Quantitative highthroughput screen to assess conditional lethalithy of NOMO1 cells grown in RPMI1640 with dialyzed fetal bovine serum (RPMI+ds) (AID 1963877); also: nearly all actives have a fitted effect of over 30% in size; as to Viability: series mostly up to about 46 µM
Method in brief: as §1

[5] = Quantitative highthroughput screen to assess conditional lethalithy of NOMO1 cells grown in Human Plasma-Like Medium with dialyzed fetal bovine serum (HPLM+ds) (AID 1963878); also: nearly all actives have a fitted effect of over 35% in size
Method in brief: as §1

[6] = Quantitative highthroughput screen to assess conditional lethalithy of P12 Ichikawa cells grown in Human Plasma-Like Medium with dialyzed fetal bovine serum (HPLM+ds) (AID 1963879); settings: Potency: viability; also: nearly all actives have a fitted effect of over 35% in size; as to Viability: series mostly up to about 46 µM
Method in brief: as §1

[7] = Quantitative highthroughput screen to assess conditional lethalithy of P12 Ichikawa cells grown in RPMI1640 with dialyzed fetal bovine serum (RPMI+ds) (AID 1963880); settings: Potency: P12-Ichikawa viability; also: nearly all actives have a fitted effect of over 35% in size
Method in brief: as §1

[8] = Quantitative highthroughput screen to assess conditional lethalithy of P12 Ichikawa cells grown in RPMI1640 with untreated serum (RPMI+s) (AID 1963881); settings: Potency: viability; also: nearly all actives have a fitted effect of over 35% in size; as to Viability: series mostly up to about 46 µM
Method in brief: as §1

[9] = Quantitative highthroughput screen to assess conditional lethalithy of SEM cells grown in Human Plasma-Like Medium with dialyzed fetal bovine serum (HPLM+ds) (AID 1963882); also: nearly all actives have a fitted effect of over 35% in size; as to Viability: series mostly up to about 46 µM
Method in brief: as §1

[10] = Quantitative highthroughput screen to assess conditional lethalithy of SEM cells grown in RPMI1640 with unreated serum (RPMI+s) (AID 1963883); also: nearly all actives have a fitted effect of over 35% in size
Method in brief: as §1

[11] = Quantitative highthroughput screen to assess conditional lethalithy of SEM cells grown in RPMI1640 with dialyzed fetal bovine serum (RPMI+ds) (AID 1963884); also: nearly all actives have a fitted effect of over 35% in size; as to Viability: series mostly up to about 46 µM
Method in brief: as §1

[12] = Cellular viability qHTS for adrenocortical cancer (ACC) cell line SW-13 (AID 1963989); settings: SW-13 ACC cells viability, CellTiter-Glo, 48 h; activity (max response): stronger effect = lower value; also: nearly all actives have a fitted effect of over 65% in size;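 as to activity (max response): cells grown in serum-free medium with ITS supplement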
Method in brief: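 Luminescent ATP read-out (CellTiter-Glo, 20 min at room temperature) measured metabolically competent SW-13 cells after 48 h compound treatment. Final concentrations spanned up to 46 uM; bortezomib served as positive control.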

[13] = Cellular viability qHTS for adrenocortical cancer (ACC) cell line NCI-H295R (AID 1963990); also: nearly all actives have a fitted effect of over 60% in size
Method in brief: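 IC50 and maximal efficacy derive from four-parameter logistic modelling of titration curves, with reads scaled between DMSO-only wells (0%) and doxorubicin hydrochloride (100% inhibition). Compounds spanned up to 46 uM over 48 h.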
Potency is read from the fitted curve at half-maximal effect.

SMILES | Potency [1] | Potency [2] | Potency [3] | Potency [4] | Potency [5] | Potency [6] | Potency [7] | Potency [8] | Potency [9] | Potency [10] | Potency [11] | activity (max response) [12] | Potency [12] | Potency [13]
Clc1ccc2c(c1)C(N1CCNCC1)=Nc1ccccc1O2 | inactive | 13.3 µM (active) and inactive | inactive | inactive | inactive | inactive | inactive | inactive | inactive | inactive | inactive | -1.69% (inactive) |  | 
Cc1[nH]nc2ccc(-c3cncc(OC[C@@H](N)Cc4ccccc4)c3)cc12 | 82 nM (active) and 132 nM (active) | 116 nM (active) | 2960 nM (active) | 2350 nM (active) | 1660 nM (active) | 4180 nM (active) | 3320 nM (active) | 2960 nM (active) | 1180 nM (active) | 2090 nM (active) | 2350 nM (active) |  | 562 nM (active) | 
C[C@@H](N)C1CCC(C(=O)Nc2ccncc2)CC1 (some centres not stated) | inactive | inactive | inactive | inactive | inactive | inactive | inactive | inactive | inactive | inactive | inactive | -5.19% (inactive) |  | 
Cc1cnc(C(=O)O)c[n+]1[O-] | inactive | inactive | inactive | inactive | inactive | inactive | inactive | inactive | inactive | inactive | inactive | -15.7% (inactive) |  | inactive
Nc1ccccc1NC(=O)c1ccc(CNc2nccc(-c3cccnc3)n2)cc1 | 291 nM (active) | 231 nM (active) | 2640 nM (active) | 2350 nM (active) | 2350 nM (active) | 2090 nM (active) | 2350 nM (active) | 2090 nM (active) | 743 nM (active) | 833 nM (active) | 662 nM (active) |  | 3980 nM (active) | 355 nM (active)

Reference: PubChem BioAssay (NCATS)
